# Source: PubChem BioAssay (National Center for Advancing Translational Sciences (NCATS))
# HEK293 tox: HEK 293 cell cytotoxicity | 6.6% of 94,000 active | HEK 293 viability, ATP luminescence (CellTiter-Glo), 48-72 h | AID 1345083 | Potency, µM (highest dose often 115 µM), inactives show top-dose activity change, negative = cytotoxicity, hits mostly inhibitors; further: nearly all actives have a fitted effect of over 60% in size
#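 Pintool-delivered compounds were incubated with HEK 293 cells (250 cells/well) at 37 degree Celsius for 48 or 72 hr. ATP-dependent luminescence (CellTiter-Glo) then reported remaining viable cells.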
# NPR1 antag: human Npr1 receptor antagonism | P16066 | HEK293 hNpr1 GloSensor cGMP, ANP-stimulated luminescence | Potency, µM (top dose mostly 46.3 µM), for inactives: at the highest dose activity change, negative = inhibition, actives largely listed as inhibitors | 1.6% of 76,000 active | AID 1347048; calls by dose curve; further: nearly all actives have a fitted effect of over 60% in size
#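 HEK293 cells stably expressing human Npr1 and cGMP GloSensor pGS-40F, loaded 2 h with 2% GloSensor reagent, given compound 30 min at room temperature. Luminescence read before and 20 min after 0.1 nM hNppA.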
# Luciferase inh: inhibitors of firefly (Photinus pyralis) luciferase | purified P. pyralis luciferase, luminescence, biochemical | AID 1347043 | 2.5% of 76,000 active | P08659 | Potency, µM (top dose mostly 115 µM), usual class: inhibitors; further: nearly all actives have a fitted effect of over 65% in size
# Target sequence (P08659 whole entry, looked up): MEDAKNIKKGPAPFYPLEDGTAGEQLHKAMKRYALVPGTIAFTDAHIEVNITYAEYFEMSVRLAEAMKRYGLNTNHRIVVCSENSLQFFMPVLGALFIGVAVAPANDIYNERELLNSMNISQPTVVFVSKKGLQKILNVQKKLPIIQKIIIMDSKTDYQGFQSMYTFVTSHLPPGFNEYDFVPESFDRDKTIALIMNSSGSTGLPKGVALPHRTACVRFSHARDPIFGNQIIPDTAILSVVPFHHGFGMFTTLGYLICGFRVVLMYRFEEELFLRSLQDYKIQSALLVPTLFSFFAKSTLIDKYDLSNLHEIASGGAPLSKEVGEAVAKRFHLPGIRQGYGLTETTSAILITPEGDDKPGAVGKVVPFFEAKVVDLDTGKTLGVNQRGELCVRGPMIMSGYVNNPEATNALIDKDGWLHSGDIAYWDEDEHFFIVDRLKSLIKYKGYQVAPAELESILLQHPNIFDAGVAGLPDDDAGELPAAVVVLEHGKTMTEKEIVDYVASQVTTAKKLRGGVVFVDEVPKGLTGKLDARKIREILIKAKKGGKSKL
#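 FLuc 10nM, D-luciferin 10uM, ATP 10uM, Mg acetate 10mM, Tris acetate pH 7.5, Tween/BSA; cpd qHTS; enzyme added last; CCD luminescence.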
# 3T3 cytotox: kills NIH 3T3 cells; NIH 3T3 viability, CellTiter-Glo ATP luminescence, 48-72 h; Potency, µM (series often up to 96.7 µM), inactives show top-dose activity change, negative = cytotoxicity, hits mostly inhibitors; 4.3% of 94,000 active; AID 1345082; further: nearly all actives have a fitted effect of over 55% in size
#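 Cells were seeded at 400 per well, treated with pin-transferred compound, and kept 48 or 72 hr at 37 °C before CellTiter-Glo addition and luminescence imaging of cellular ATP.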
# Starred values were filed as active, the others as inactive; i = inactive; ? = inconclusive; . = no result given; ! = a repeat was not active; [ ] = dose if it differs, or a comment. In the library only some 11% were active in any assay of this set; here they are far more common. Unless noted, the call rests on the fitted dose curve; in most records, active means well fitted curve in the direction sought with a large enough effect; inconclusive means small, poorly fitted or top-dose-only effect, or another doubt; inactive means no such curve, though single readings can be large; an effect the other way counts as inactive or inconclusive. On the % scale 0 is the no-effect control and ±100 the full control effect; potency means the concentration at half of the fitted maximal effect.
SMILES,HEK293 tox,NPR1 antag,Luciferase inh,3T3 cytotox
Cc1nn(-c2ccccc2)c2c1C(C(C)C)N(C1CCCN(C(=O)Cc3cccc(Cl)c3)C1)C2=O (stereo not given),28µM*,.,.,?
CC(C)NC(=O)Cn1nc2c(cc1=O)CCCCC2,8%,-1%,i,i
COc1ccc(Cn2c3c(c(=O)n2Cc2ccccc2)CCN(C(=O)c2cccc(N(C)C)c2)C3)cc1,-29%,2%,i,?
CNC(=O)C1CCN(C(=O)c2coc(COc3ccc4ccc(OC)cc4c3)n2)C1 (stereo not given),?,-24%,?,?
COc1ccc(Nc2ccnc(N3CCC(NC(=O)Cc4cccc(Cl)c4)CC3)n2)cc1,25µM*,.,.,20µM*
O=C([C@@H]1CCCN1c1nccc(Nc2ccccc2Cl)n1)N1CCC(c2ccccc2)CC1,22µM*,.,.,35µM*
Cc1ccccc1CC(=O)Nc1ccc2ncnc(N3CCCCC3)c2c1,40µM*,-7%,i,?
CN1CCC2(C1)CN(Cc1ccccc1)c1ccc(C(=O)NCc3cccs3)cc12 (stereo not given),45µM*,0%[70.6 µM],i,28µM*
Cc1noc(C)c1-c1cc2c(cc(C)n2C)c(NCc2ccncc2)n1,?,5%[70.6 µM],i,?
Cc1nc(-c2ccc(F)cc2)n(CC(=O)Nc2cccc(C(F)(F)F)c2)c(=O)c1CCO,20µM*,?,i,22µM*
O=C(c1cncc(Br)c1)N1CCC(CCOc2ccccc2F)C1 (stereo not given),40µM*,-15%,i,?
COCCN1Cc2nc(Nc3ccc(C(F)(F)F)cc3)ccc2OCC1=O,?,-23%[70.6 µM],i,?
O=C(c1cn2cc(-c3ccccc3)sc2n1)N1CCOCC1,89µM*,.,.,?
Cc1nn2c(c1-c1ccccc1Oc1ccccc1)N(C(=O)Cc1ccccc1)CCC2,79µM*,?,i,?
CCc1ccc(S(=O)(=O)N2CCC(n3cnnc3CC)CC2)cc1,-26%,-21%,i,?
COc1ccc(NC(=O)N[C@@H]2C=C[C@@H](c3c(C)nn(CCC#N)c3C)C2)cc1,?,-13%[70.6 µM],i,?
COc1ccc(CN2Cc3[nH]cnc3C[C@H]2c2nc(-c3ccc(C(F)(F)F)cc3)no2)cc1,?,-24%,40µM*,?
O=C(NC1CCN(c2cc(-c3ccc(F)cc3)[nH]n2)C1)c1cc(Cl)ccc1F (stereo not given),?,-18%,i,35µM*
Cc1nc(CN2Cc3nc(-c4cnn(Cc5ccccc5)c4)ccc3OCC2=O)cs1,?,?,i,-29%[138 µM]
COCCNC(=O)C1CCCCN1Cc1ccc(-c2ccccc2OC)cc1 (stereo not given),45µM*!,.,.,?
COc1cccc(CC(=O)NC2CCN(c3cnn(C)c(=O)c3)CC2)c1,i,-5%,i,i
COCCCn1c(C)cnc1C1CCN(C(=O)Nc2ccc3c(c2)OCCO3)C1 (stereo not given),-7%,2%,45µM*,i
O=c1[nH]ccn1C1CCN([S+](=O)([O-])c2cccs2)CC1,-21%[172 µM],-14%[70.6 µM],i,-23%[138 µM]
Cc1noc(C)c1-c1cc2cc(CO)oc2c(NCc2ccc3c(c2)OCO3)n1,?,-5%[70.6 µM],i,?
Cc1ccc(-n2c(C3CCN(C(=O)Cc4ccc(Cl)cc4)CC3)n[nH]c2=O)cc1,-1%,0%,i,45µM*
SMILES,HEK293 tox,NPR1 antag,Luciferase inh,3T3 cytotox
CCCc1noc(-c2ccn3c(CNC(=O)c4ccccc4F)nnc3c2)n1,-7%,-8%,i,-28%
CN(CCc1ccccc1)CC[C@@H]1CC[C@H](O)[C@@H](C(=O)NC2CCCCC2)O1,-37%[172 µM],1%[70.6 µM],i,-25%[138 µM]
CC(C)Cc1cc(CNC(=O)Nc2nnc(C(C)(C)C)s2)on1,45µM*,-22%,i,?
COc1ccc(C(=O)N2CCC3(CC2)NC(=O)N(Cc2ccccc2)C3=O)cc1,-23%,0%,i,-8%
CC1(c2ccccc2)N(Cc2ccccc2)C(=O)OC12CCN(C(=O)Cc1cccc(F)c1)CC2 (stereo not given),?,-9%,i,10µM*
CC1=C[C@@H](CNC(=O)Cn2cnnn2)[C@H](C(C)C)C[C@H]1Cc1nc2ccccc2n1C,?,?,i,89µM*
NC(=O)c1noc2c1CN(c1cc(-c3ccccc3)nc3ccnn13)CC2,45µM*,-21%,i,?
CC1(C)[C@H](Cc2cc(CC3CCCCC3)on2)C[C@@H]1NC(=O)c1ccccc1,32µM*,?,i,56µM*
COc1ccc(C(=O)NCCn2cccc2-c2nc(-c3ccccc3)no2)cc1F,-2%,-16%,i,-20%
Cc1ccc(-c2cccc(CN3CCCC3C(=O)N3CCCC(C)C3)c2)cc1Cl (stereo not given),?,.,.,32µM*
COc1ccc(S(=O)(=O)N2CCc3nc4cc[nH]n4c(=O)c3C2)cc1Cl,-4%,-14%,i,i
Cc1ccc(C(=O)N2CCC3(CC2)CCN(CCc2ccccc2)c2ccccc2O3)cc1,?,10%,i,40µM*
O=C(O)Cn1ccc2cc(OCC3CCN(C(=O)C4CCCC4)CC3)cnc21,3%[172 µM],0%[70.6 µM],i,100µM*
CC(C)(N)C(=O)N1CCN(c2nc(-c3ccccc3)nc3c2CCC3)CC1,50µM*,-1%,i,?
CC(=O)N1CCc2c(c3ccccc3n2C)C1,-1%,-17%,i,-13%
COc1cccc(N2CCN(C(=O)c3ccc4c(c3)N(C)C3CCCCCN3C4=O)CC2)c1 (stereo not given),50µM*,1%,i,-27%
O=C(NCCc1ccccn1)C1c2ccccc2C(=O)N(C2CCCCC2)C12CCCCC2 (stereo not given),45µM*,-11%,i,?
COc1ccccc1-c1ccc(CN2CCN(c3ccc(Cl)nn3)C(=O)C2)cc1,-14%,-2%,i,-14%
O=[S+]([O-])(c1cccs1)N1CCc2nc(C3CC3)nc(-c3ccc(Cl)cc3)c2CC1,-12%,-22%,i,-5%
COc1ccc([C@H]2C[C@@H](O)[C@@H](O)[C@@H]2NCc2ccc(Cl)cc2)cc1,100µM*,-21%[70.6 µM],i,?
